For test [1], the target named is Nuclear receptor coactivator 3 (Homo sapiens) (UniProt Q9Y6Q9). Briefly: SRC3 coactivator transcriptional activity inhibitors, confirmation, cell-based, luminescence, quadruplicate (AID 588792).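 Note: 0% = DMSO treated cells and 100% = gossypol at 36 µM.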 The following applies: HEK293 GAL4-SRC3 luciferase reporter, at 3.6 µM, hits give high values. For orientation: A reporter such as luciferase makes a cellular process visible.

Test [2] deals with transactivating tegument protein VP16 (Human herpesvirus 1), Gal4-VP16 luciferase reporter. Briefly: VP16 transactivation inhibitors, counter-screen for SRC3 inhibitor project, cell-based, luminescence, high throughput (AID 588794; in the data active = inhibition above about 30%). Conditions: mammalian cells, VP16-driven luciferase reporter luminescence; at 3.6 µM; hits give high values. (The purpose of a counterscreen is to sort out artefacts and off-target activity.)

In test [3] the target is Nuclear receptor coactivator 1 (Homo sapiens) (UniProt Q15788). The experiment in a line: SRC1 coactivator transcriptional activity inhibitors, confirmation, cell-based, luminescence, quadruplicate (AID 588820;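 active = mean inhibition above 46.68%, the untreated control wells mean plus 3 SD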;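 note: 0% = DMSO wells and 100% = gossypol 36 µM treated wells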). The following applies: HEK293 GAL4-SRC1 luciferase reporter, at 3.6 µM, hits give high values.
A short description of test [4]: VP16 transactivation inhibitors, counter-screen for SRC1 inhibitor project, cell-based, luminescence, high throughput (AID 588824; in the data active = inhibition above about 25%). The following applies: cell-based VP16 transactivation luciferase luminescence; at 3.6 µM; hits give high values.
Test [5] has as its system transactivating tegument protein VP16 (Human herpesvirus 1). Briefly: VP16 transactivation reporter inhibitors, counter-screen for SRC2 inhibitor project, cell-based, luminescence, single concentration (AID 652007; in the data active = inhibition above about 36%). Conditions: cell-based VP16 transactivation luciferase reporter, at 8.9 µM, hits give high values.
Test [6] deals with Nuclear receptor coactivator 2 (Homo sapiens) (UniProt Q15596). The experiment in a line: SRC2 coactivator transcriptional activity inhibitors, confirmation, cell-based, luminescence, HEK293, triplicate (AID 652008;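 active = mean inhibition above 46.5%, the solvent-only control mean plus 3 SD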;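 note: 0% = DMSO-treated cells and 100% = Gossypol at 36 µM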). Conditions: HEK293 GAL4-SRC2 luciferase reporter, at 8.9 µM, hits give high values.

The results in this text go back to PubChem BioAssay.

Unmarked numbers belong to inactive results. Activity calls are given as the source filed them.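 Rule for the calls, unless noted: active = mean inhibition over 43.08%, the solvent-only control mean plus 3 SD; inactive = the rest.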

Sequence of Nuclear receptor coactivator 1 (Homo sapiens) (Q15788 whole entry, looked up, the tested form may be a part): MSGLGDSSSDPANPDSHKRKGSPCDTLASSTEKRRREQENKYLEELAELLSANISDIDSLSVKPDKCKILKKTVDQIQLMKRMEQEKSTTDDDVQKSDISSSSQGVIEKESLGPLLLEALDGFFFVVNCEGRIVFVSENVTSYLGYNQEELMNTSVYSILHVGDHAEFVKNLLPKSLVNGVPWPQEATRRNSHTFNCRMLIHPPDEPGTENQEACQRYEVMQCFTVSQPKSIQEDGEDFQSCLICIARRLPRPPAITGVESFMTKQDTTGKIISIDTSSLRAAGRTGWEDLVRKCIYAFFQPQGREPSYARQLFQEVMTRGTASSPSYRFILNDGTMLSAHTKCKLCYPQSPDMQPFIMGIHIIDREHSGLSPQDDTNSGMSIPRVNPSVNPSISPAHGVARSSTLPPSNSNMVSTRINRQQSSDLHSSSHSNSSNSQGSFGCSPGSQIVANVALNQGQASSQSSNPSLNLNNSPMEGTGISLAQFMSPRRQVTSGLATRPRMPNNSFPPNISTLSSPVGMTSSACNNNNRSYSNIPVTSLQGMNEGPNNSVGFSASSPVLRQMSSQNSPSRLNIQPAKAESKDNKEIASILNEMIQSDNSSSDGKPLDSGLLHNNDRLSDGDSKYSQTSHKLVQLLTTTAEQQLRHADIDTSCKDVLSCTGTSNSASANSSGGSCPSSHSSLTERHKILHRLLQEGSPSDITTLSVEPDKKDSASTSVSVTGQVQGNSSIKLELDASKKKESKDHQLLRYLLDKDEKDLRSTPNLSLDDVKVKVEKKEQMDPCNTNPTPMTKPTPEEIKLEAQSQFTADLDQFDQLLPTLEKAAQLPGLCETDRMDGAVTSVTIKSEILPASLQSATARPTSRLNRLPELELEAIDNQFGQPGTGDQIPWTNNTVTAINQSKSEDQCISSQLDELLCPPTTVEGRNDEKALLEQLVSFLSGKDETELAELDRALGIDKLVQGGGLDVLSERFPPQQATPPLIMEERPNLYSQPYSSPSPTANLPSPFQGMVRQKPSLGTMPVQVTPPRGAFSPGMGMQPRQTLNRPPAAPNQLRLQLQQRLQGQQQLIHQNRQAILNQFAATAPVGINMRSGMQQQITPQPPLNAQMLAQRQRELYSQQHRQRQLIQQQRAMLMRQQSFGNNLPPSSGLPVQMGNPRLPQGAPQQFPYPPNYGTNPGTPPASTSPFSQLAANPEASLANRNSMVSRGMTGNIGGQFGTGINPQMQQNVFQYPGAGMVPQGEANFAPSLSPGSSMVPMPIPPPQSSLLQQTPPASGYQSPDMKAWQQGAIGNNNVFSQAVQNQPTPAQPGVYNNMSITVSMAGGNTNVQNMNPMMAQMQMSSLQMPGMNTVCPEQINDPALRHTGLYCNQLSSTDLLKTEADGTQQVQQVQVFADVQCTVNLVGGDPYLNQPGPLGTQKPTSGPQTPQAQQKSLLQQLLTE
Sequence of Nuclear receptor coactivator 2 (Homo sapiens) (Q15596 whole entry, looked up, the tested form may be a part): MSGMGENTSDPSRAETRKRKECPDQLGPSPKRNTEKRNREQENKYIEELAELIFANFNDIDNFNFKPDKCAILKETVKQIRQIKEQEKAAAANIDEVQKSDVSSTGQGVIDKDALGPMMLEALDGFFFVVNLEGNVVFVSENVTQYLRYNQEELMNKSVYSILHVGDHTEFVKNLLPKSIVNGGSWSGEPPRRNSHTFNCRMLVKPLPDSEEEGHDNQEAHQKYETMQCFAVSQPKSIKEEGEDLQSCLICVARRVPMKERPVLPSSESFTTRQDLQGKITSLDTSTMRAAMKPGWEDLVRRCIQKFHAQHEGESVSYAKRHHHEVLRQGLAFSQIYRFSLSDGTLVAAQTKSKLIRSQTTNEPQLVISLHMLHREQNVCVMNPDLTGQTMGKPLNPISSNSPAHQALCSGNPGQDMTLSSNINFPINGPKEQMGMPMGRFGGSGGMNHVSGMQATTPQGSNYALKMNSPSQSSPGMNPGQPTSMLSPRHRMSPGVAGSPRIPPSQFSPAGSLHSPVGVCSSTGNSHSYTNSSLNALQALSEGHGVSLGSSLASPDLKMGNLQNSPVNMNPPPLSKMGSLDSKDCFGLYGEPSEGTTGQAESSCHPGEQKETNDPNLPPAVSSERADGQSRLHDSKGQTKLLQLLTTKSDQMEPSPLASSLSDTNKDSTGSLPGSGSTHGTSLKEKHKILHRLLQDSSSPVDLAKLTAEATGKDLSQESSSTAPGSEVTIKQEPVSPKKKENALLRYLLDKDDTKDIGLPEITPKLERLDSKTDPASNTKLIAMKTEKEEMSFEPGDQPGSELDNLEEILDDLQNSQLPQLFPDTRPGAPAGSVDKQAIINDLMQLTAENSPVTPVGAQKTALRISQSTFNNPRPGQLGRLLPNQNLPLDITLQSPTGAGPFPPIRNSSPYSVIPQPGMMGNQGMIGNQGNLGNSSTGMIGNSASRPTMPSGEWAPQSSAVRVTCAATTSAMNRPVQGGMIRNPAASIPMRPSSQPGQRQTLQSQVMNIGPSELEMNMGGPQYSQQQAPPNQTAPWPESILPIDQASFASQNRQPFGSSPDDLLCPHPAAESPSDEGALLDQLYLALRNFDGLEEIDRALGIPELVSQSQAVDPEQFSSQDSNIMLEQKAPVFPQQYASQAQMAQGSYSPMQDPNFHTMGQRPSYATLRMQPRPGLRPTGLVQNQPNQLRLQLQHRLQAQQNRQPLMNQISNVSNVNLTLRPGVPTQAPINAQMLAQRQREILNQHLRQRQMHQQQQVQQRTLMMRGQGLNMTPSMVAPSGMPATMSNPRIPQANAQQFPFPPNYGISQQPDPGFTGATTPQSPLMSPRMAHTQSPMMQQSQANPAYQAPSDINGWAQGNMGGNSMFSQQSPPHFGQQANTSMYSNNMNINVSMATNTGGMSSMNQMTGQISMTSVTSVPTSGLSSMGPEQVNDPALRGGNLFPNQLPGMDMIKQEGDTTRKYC
Sequence of Nuclear receptor coactivator 3 (Homo sapiens) (Q9Y6Q9 whole entry, looked up, the tested form may be a part): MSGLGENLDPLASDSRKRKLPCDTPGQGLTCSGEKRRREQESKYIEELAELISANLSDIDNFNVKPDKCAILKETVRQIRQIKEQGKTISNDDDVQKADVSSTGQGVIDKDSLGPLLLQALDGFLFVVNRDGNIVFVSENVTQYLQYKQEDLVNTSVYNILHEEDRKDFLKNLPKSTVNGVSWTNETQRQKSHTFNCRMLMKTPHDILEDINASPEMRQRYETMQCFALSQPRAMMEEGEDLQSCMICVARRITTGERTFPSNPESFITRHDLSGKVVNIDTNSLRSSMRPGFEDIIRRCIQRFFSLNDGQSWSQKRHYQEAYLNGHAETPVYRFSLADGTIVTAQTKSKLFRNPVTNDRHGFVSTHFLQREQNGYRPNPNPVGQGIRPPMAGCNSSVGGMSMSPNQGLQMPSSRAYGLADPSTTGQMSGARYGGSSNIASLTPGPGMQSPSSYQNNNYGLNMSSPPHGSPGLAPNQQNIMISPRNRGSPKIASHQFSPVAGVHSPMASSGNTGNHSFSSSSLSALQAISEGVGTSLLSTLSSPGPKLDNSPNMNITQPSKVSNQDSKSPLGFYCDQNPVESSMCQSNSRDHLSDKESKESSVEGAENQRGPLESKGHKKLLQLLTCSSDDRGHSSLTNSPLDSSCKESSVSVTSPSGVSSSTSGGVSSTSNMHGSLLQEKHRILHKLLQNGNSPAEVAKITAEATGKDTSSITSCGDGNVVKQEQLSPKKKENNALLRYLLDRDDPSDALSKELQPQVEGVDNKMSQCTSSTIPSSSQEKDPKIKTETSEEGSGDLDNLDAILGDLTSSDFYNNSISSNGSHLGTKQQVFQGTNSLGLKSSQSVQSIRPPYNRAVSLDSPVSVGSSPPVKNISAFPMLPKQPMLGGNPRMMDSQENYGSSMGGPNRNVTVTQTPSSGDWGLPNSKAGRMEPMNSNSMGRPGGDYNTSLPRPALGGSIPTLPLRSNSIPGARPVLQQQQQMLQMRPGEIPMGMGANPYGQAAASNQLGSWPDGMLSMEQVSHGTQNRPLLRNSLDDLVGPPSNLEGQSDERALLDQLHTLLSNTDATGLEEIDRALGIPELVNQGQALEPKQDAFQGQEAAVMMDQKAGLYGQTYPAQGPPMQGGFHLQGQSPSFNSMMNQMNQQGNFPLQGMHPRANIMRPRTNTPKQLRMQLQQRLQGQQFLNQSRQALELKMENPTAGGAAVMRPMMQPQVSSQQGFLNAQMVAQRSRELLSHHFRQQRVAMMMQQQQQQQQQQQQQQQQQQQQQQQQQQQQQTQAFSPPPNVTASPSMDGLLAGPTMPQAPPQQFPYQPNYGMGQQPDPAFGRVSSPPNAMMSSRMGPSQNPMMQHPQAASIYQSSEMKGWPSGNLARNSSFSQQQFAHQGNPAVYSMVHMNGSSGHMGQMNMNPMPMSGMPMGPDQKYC

Broadly, the inhibition is the relative decrease from the control value, in per cent. In the case of `CC1=C(C(=O)OCc2ccc3c(c2)OCO3)C(c2cccc([N+](=O)[O-])c2)NC(=O)N1` (stereo not given), the inhibition in test [1] is 64.6% (active); in test [2] it was 42.2% (active); in test [3], 65.7% (active); in test [4] it was 37.3% (active); in test [5], -0.72%; in test [6], 51.9% (active).

With `CCn1c(Oc2ccc(F)cc2)nc2c1c(=O)n(C)c(=O)n2C`, the inhibition is 33.6% in test [1]; 29.8% (active) in test [2]; 39.9% in test [3]; 23.5% in test [4]; 2.83% in test [5]; 30.9% in test [6].

On to `Cc1ccc(-c2csc(=Nc3cccnc3)n2CCCn2ccnc2)cc1C`, for which the inhibition in test [1] was 71% (active); in test [2] it was 51.5% (active); in test [3] it was 66.7% (active); in test [4] it was 45.6% (active); in test [5], -0.44%; in test [6], 56.8% (active).

Turning to `Cc1c(CC(=O)NCCCC(=O)O)c(=O)oc2cc3c(cc12)CCC(C)(C)O3`, the inhibition in test [1] was 35.8%; in test [2], 17.2%; in test [3] it was 15.6%; in test [4], 15.5%; in test [5], 58.8% (active); in test [6] it was 60.9% (active).

For the molecule `Cc1ccc(OCC(=O)c2cc(C)n(-c3ccccc3)c2C)c([N+](=O)[O-])n1`, the inhibition in test [1] was 38.5%; in test [2], -20.9%; in test [3] it was 29.1%; in test [4] it was -31.4%; in test [5], -12.8%; in test [6] it was 83.3% (active).
